For part of these data: Entries with a potency or affinity are not part of this list. Calls of active or inactive are those of the source.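 The calls were made as follows, unless noted: active = primary screen activator hit with a dose response curve and TRPC4 channel activation at any tested dose; inactive = no activation, no dose response, or not a primary hit.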
Assays:
[1] = system: TRPC4 beta (transient receptor potential cation channel C4), mouse; test: activators of mouse TRPC4 channel, confirmation, cell-based, Fluo4 calcium, HEK293 TRPC4beta/mu-opioid, duplicates, 10 µM (AID 2426;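 active = fluorescence ratio normalized to control raised more than 50% in primary screen plus both repeat runs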); conditions: Fluo4 calcium fluorescence, at 10 µM; stronger effect = higher value
[2] = system: transient receptor potential cation channel C4 beta (TRPC4), mouse; test: activators of mouse TRPC4 channel, confirmation, cell-based, second round, Fluo4, HEK293 TRPC4beta/mu-opioid, 1 µM (AID 2461;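 active = primary screen active and over 50% activation in each of two duplicate runs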); conditions: Fluo4 calcium fluorescence, at 1 µM; stronger effect = higher value
[3] = system: TRPC4 (transient receptor potential cation channel C4 beta), mouse; test: positive allosteric modulators of mouse TRPC4, confirmation, cell-based, second round, Fluo-4, HEK293 TRPC4beta/mu-opioid, 1 µM (AID 2554;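 active = primary screen hit whose fluorescence ratio, in both repeats, exceeds the weak agonist control mean by 3 SD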); conditions: DAMGO EC20, Fluo-4 calcium flux, at 1 µM; stronger effect = higher value
[4] = system: TRPC4 beta (transient receptor potential cation channel C4), mouse; test: positive allosteric modulators of mouse TRPC4, confirmation, cell-based, Fluo-4, HEK293 TRPC4beta/mu-opioid (AID 2555;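 active = primary screen hit whose calcium fluorescence ratio, in both repeats, exceeds the weak agonist control mean by 3 SD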); conditions: DAMGO EC20, Fluo-4 calcium flux, at 10 µM; stronger effect = higher value
[5] = target: Short transient receptor potential channel 4 (Mus musculus) (UniProt Q9QUQ5); test: inhibitors of mouse TRPC4 channel, confirmation, cell-based, Fluo4, HEK293 TRPC4beta/mu-opioid (AID 2636;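 active = calcium signal cut by more than 3 SD below the full-agonist control yet still positive, in both repeats and the earlier primary screen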); conditions: DAMGO, Fluo4 calcium flux, at 10 µM; stronger effect = higher value
[6] = target: Short transient receptor potential channel 4 (Mus musculus) (UniProt Q9QUQ5); test: inhibitors of mouse TRPC4 channel, confirmation, cell-based, second round, Fluo4, HEK293 TRPC4beta/mu-opioid, 1 µM (AID 2637;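 active = calcium signal ratio cut to more than 3 SD under the fully stimulated control mean yet still positive, in both repeats and the primary screen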;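 as to inhibition: percent of integrated ratio relative to wells lacking test compound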); conditions: Fluo4 calcium flux, DAMGO, at 1 µM; stronger effect = higher value
[7] = target: Short transient receptor potential channel 4 (Mus musculus) (UniProt Q9QUQ5); test: mouse TRPC4 channel activators, dose response, cell-based, HEK293 TRPC4/mu-opioid, Fluo-4 calcium (AID 434937)
[8] = target: Short transient receptor potential channel 4 (Mus musculus) (UniProt Q9QUQ5); test: TRPC4 positive allosteric modulators, dose response, cell-based, HEK293 TRPC4/mu-opioid, Fluo-4 calcium, EC20 DAMGO (AID 434941;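 active = earlier screen potentiator hit that boosts the TRPC4 ion channel at some dose, with a dose response; inactive = no potentiation, no dose response, or not a prior hit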;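 also: calcium entry triggered by an EC20 dose of DAMGO at the co-expressed mu-opioid receptor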)
[9] = target: Short transient receptor potential channel 6 (Mus musculus) (UniProt Q61143); test: inhibition of mouse TRPC6 channel, confirmation, selectivity assay for TRPC4 inhibitor project, cell-based, HEK293, membrane potential dye, duplicate (AID 434948;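 active = active in primary screen and both duplicates, each dropping signal beyond three positive-control SD with fluorescence still positive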); conditions: HEK293 TRPC6, membrane potential dye fluorescence, at 10 µM, stimulated with maximal-effect acetylcholine; stronger effect = higher value
[10] = target: Short transient receptor potential channel 6 (Mus musculus) (UniProt Q61143); test: activation of mouse TRPC6 channel, confirmation, selectivity assay for TRPC4 activator project, cell-based, HEK293, membrane potential dye, duplicate (AID 434950;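 active = membrane potential signal rise above negative control mean plus 3 SD in both duplicates, also active in the earlier TRPC4 screen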); conditions: HEK293 TRPC6, membrane potential fluorescence, at 10 µM; stronger effect = higher value
[11] = target: Short transient receptor potential channel 6 (Mus musculus) (UniProt Q61143); test: TRPC6 potentiation by TRPC4 potentiator hits, confirmation, selectivity assay for TRPC4 potentiator project, HEK293 cells, membrane potential dye, duplicate (AID 434952;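 active = compound raising the membrane signal above positive-control mean plus 3 SD in both repeats, and a primary screen hit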); conditions: HEK293 TRPC6, membrane potential dye fluorescence, at 10 µM, maximal acetylcholine added after compound; stronger effect = higher value
[12] = target: Short transient receptor potential channel 4 (Mus musculus) (UniProt Q9QUQ5); test: calcium flux activators in TRPC4/5HT1a cells, counter-screen for TRPC4 activator project, cell-based, second counter screen, HEK293 TRPC4/5HT1a, Fluo-4 (AID 434977;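 active = calcium signal rise above buffer-control mean plus 5 SD in both duplicates, and also a hit in the primary screen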); conditions: Fluo-4 calcium flux, at 10 µM; stronger effect = higher value
[13] = calcium flux inhibitors in TRPC4/5HT1a cells, confirmation, counter-screen for TRPC4 inhibitor project, cell-based, second counter screen, HEK293 TRPC4/5HT1a, Fluo-4 (AID 434978;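 active = primary screen active whose calcium signal fell more than 3 SD beyond the full-serotonin control mean in both duplicate plates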;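 as to outcome: serotonin given first at submaximal then at maximal dose after compound preincubation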); conditions: Fluo-4 calcium flux, at 10 µM, serotonin added to trigger calcium flux; stronger effect = higher value
[14] = system: TRPC4 (mouse), co-expressed with 5HT1a in HEK293; test: calcium flux potentiators in TRPC4/5HT1a cells, confirmation, counter-screen for TRPC4 potentiator project, cell-based, second counter screen, HEK293 TRPC4/5HT1a, Fluo-4 (AID 434979;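 active = signal rise over 3 SD above mean of control wells given weak agonist, in both repeats and first screen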); conditions: Fluo-4 calcium flux, at 10 µM, serotonin added at its EC20 dose; stronger effect = higher value
[15] = calcium flux activation in mu-opioid HEK293 cells, confirmation, counter-screen for TRPC4 activator project, cell-based, HEK293 mu-opioid receptor line (AID 449723;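 active = hit in primary screen, with calcium signal over 5 SD above buffer well mean in both duplicates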;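 also: counter screen cells carry the mu-opioid receptor alone and lack TRPC4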); conditions: Fluo-4 calcium fluorescence, at 10 µM; stronger effect = higher value
[16] = calcium flux enhancement in mu-opioid HEK293 cells, confirmation, counter-screen for TRPC4 allosteric potentiator project, cell-based, HEK293 mu-opioid receptor line (AID 449724;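 active = calcium signal rise more than 3 SD above the low-dose agonist control mean, in both duplicate plates and the primary screen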); conditions: Fluo-4 calcium flux, at 10 µM, compound added before EC20 DAMGO stimulus; stronger effect = higher value

Short transient receptor potential channel 4 (Mus musculus), sequence (Q9QUQ5 whole entry, looked up): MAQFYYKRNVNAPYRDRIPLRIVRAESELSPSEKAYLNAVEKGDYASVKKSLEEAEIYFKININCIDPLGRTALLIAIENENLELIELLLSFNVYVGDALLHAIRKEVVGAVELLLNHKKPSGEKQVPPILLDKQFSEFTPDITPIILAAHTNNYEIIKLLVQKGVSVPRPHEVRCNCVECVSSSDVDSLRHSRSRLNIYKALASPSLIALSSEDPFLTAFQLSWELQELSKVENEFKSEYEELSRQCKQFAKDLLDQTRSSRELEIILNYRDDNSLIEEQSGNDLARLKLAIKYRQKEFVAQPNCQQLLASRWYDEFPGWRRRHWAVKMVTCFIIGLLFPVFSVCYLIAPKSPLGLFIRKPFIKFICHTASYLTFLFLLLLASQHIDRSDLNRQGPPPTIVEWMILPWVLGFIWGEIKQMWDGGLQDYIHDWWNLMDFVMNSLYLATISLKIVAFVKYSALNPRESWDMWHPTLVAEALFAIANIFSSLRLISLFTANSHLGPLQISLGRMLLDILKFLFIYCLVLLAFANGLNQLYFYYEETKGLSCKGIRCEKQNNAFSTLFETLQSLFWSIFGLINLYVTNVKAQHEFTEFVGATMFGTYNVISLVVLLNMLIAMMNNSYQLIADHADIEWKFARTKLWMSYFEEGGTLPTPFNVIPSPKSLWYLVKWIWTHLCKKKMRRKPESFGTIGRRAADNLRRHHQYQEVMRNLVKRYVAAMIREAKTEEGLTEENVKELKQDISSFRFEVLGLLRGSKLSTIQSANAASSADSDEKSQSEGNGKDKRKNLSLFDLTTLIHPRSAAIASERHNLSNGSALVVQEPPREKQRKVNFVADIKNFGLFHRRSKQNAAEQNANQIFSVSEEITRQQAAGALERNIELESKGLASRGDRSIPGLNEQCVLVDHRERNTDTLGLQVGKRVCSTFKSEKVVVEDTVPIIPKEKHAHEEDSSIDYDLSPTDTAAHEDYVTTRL
Short transient receptor potential channel 6 (Mus musculus), sequence (Q61143 whole entry, looked up): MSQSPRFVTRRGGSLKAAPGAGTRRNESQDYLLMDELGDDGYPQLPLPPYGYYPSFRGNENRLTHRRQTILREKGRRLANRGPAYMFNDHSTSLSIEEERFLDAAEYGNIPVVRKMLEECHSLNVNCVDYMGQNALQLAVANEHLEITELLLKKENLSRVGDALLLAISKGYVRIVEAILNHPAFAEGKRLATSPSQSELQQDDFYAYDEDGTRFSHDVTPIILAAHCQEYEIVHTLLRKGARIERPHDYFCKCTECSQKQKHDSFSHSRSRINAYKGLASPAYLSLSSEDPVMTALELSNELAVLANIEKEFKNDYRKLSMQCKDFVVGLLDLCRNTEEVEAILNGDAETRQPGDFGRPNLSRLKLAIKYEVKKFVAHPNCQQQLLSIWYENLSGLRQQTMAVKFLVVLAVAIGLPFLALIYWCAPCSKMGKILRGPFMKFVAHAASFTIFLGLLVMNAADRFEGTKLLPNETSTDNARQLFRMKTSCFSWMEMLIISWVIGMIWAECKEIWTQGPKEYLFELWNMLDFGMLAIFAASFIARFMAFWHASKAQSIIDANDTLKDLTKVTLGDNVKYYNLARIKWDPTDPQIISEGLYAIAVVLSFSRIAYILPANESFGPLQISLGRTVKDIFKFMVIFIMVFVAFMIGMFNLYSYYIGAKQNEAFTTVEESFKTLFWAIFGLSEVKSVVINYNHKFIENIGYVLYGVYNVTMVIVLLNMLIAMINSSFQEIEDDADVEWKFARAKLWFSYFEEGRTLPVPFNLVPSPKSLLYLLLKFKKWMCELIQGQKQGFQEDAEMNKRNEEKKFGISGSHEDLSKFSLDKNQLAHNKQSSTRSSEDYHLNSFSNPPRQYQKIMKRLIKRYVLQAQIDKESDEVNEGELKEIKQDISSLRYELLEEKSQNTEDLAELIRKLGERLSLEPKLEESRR

CCn1c2ccccc2c2cc(/C=N/NC(=O)c3cc(O)cc(O)c3)ccc21
inactive: outcome [1] | outcome [2] | outcome [3] | outcome [4] | outcome [7] | outcome [8] | outcome [9] | outcome [10] | outcome [11] | outcome [12] | outcome [14] | outcome [15] | outcome [16]
active: inhibition [5] 78% | inhibition [6] 43% | inhibition [13] 43%

CCOC(=O)C1(CC2CC2)CCN(Cc2cc(Cl)c(O)c(OC)c2)CC1
inactive: outcome [1] | outcome [2] | outcome [3] | outcome [4] | outcome [6] | outcome [7] | outcome [8] | outcome [9] | outcome [10] | outcome [11] | outcome [12] | outcome [13] | outcome [14] | outcome [15] | outcome [16]
active: inhibition [5] 71%

c1ccc(NC(=NCc2ccco2)c2ccccc2)cc1
active: inhibition [5] 94% | inhibition [6] 45%
inactive: outcome [1] | outcome [2] | outcome [3] | outcome [4] | outcome [7] | outcome [8] | outcome [9] | outcome [10] | outcome [11] | outcome [12] | outcome [13] | outcome [14] | outcome [15] | outcome [16]

CCOC(=O)c1c(NC(=O)C2CC(Cl)=CCC2C(=O)O)sc2c1CCCCC2 (stereo not given)
active: inhibition [5] 96% | inhibition [6] 43% | inhibition [13] 31.8%
inactive: outcome [1] | outcome [2] | outcome [3] | outcome [4] | outcome [7] | outcome [8] | outcome [9] | outcome [10] | outcome [11] | outcome [12] | outcome [14] | outcome [15] | outcome [16]

CCOC(=O)C1(Cc2cccc(F)c2)CCN(Cc2c(C)nn(CC)c2C)CC1
inactive: outcome [1] | outcome [2] | outcome [3] | outcome [4] | outcome [6] | outcome [7] | outcome [8] | outcome [9] | outcome [10] | outcome [11] | outcome [12] | outcome [13] | outcome [14] | outcome [15] | outcome [16]
active: inhibition [5] 86%

CCn1c(NCc2c[nH]c3ccccc23)nc2ccccc21
inactive: outcome [1] | outcome [2] | outcome [3] | outcome [4] | outcome [6] | outcome [7] | outcome [8] | outcome [9] | outcome [10] | outcome [11] | outcome [12] | outcome [14] | outcome [15] | outcome [16]
active: inhibition [5] 89% | inhibition [13] 32.7%

O=C(OCC(=O)N1CCc2ccccc2C1)c1cccc([N+](=O)[O-])c1
inactive: outcome [1] | outcome [2] | outcome [3] | outcome [4] | outcome [7] | outcome [8] | outcome [9] | outcome [10] | outcome [11] | outcome [12] | outcome [14] | outcome [15] | outcome [16]
active: inhibition [5] 95% | inhibition [6] 47% | inhibition [13] 40.7%

COc1ccc(C2CC(c3ccccc3)Nc3nc(NC(=O)c4cccs4)nn32)cc1 (stereo not given)
active: inhibition [5] 95%
inactive: outcome [1] | outcome [2] | outcome [3] | outcome [4] | outcome [6] | outcome [7] | outcome [8] | outcome [9] | outcome [10] | outcome [11] | outcome [12] | outcome [13] | outcome [14] | outcome [15] | outcome [16]

CCc1cccc(OCC(=O)Nc2ccc(C(=O)O)cc2NC(=O)COc2cccc(CC)c2)c1
active: inhibition [5] 93% | inhibition [13] 40.9%
inactive: outcome [1] | outcome [2] | outcome [3] | outcome [4] | outcome [6] | outcome [7] | outcome [8] | outcome [9] | outcome [10] | outcome [11] | outcome [12] | outcome [14] | outcome [15] | outcome [16]

COc1cc2ccccc2c2c1CCCC2=O
active: inhibition [5] 85% | inhibition [13] 26.2%
inactive: outcome [1] | outcome [2] | outcome [3] | outcome [4] | outcome [6] | outcome [7] | outcome [8] | outcome [9] | outcome [10] | outcome [11] | outcome [12] | outcome [14] | outcome [15] | outcome [16]

CCOC(=O)c1c(NC(=O)C2CCCCC2C(=O)O)sc2c1CCCCC2 (stereo not given)
inactive: outcome [1] | outcome [2] | outcome [3] | outcome [4] | outcome [6] | outcome [7] | outcome [8] | outcome [9] | outcome [10] | outcome [11] | outcome [12] | outcome [14] | outcome [15] | outcome [16]
active: inhibition [5] 80% | inhibition [13] 42.6%

N#Cc1c(-c2cccs2)nc(SCc2ccc(Cl)cc2)[nH]c1=O
inactive: outcome [1] | outcome [2] | outcome [3] | outcome [7] | outcome [8] | outcome [9] | outcome [10] | outcome [11] | outcome [12] | outcome [14] | outcome [15] | outcome [16]
active: potentiation [4] 15% | inhibition [5] 99% | inhibition [6] 40% | inhibition [13] 11.9%

COc1ccc(Sc2nc(-c3ccccc3)ncc2C(=O)O)cc1
inactive: outcome [1] | outcome [2] | outcome [3] | outcome [4] | outcome [6] | outcome [7] | outcome [8] | outcome [9] | outcome [10] | outcome [11] | outcome [12] | outcome [14] | outcome [15] | outcome [16]
active: inhibition [5] 48% | inhibition [13] 45.5%

COc1cccc(C(=O)C2CCCN(Cc3cccn3-c3ccccn3)C2)c1 (stereo not given)
inactive: outcome [1] | outcome [2] | outcome [3] | outcome [4] | outcome [6] | outcome [7] | outcome [8] | outcome [10] | outcome [11] | outcome [12] | outcome [14] | outcome [15] | outcome [16]
active: inhibition [5] 44% | inhibition [9] 38% | inhibition [13] 35.6%

CCOC(=O)C1(Cc2ccccc2)CCN(Cc2ccc(C)s2)CC1
active: inhibition [5] 88% | inhibition [13] 13.9%
inactive: outcome [1] | outcome [2] | outcome [3] | outcome [4] | outcome [6] | outcome [7] | outcome [8] | outcome [9] | outcome [10] | outcome [11] | outcome [12] | outcome [14] | outcome [15] | outcome [16]
